Laboratory results published in PubChem BioAssay (Tox21).
Inconclusive results are not listed. Activity calls are given as the source filed them. Unless noted, the call rests on the fitted dose curve.

Key:
[1] = Nuclear factor erythroid 2-related factor 2/antioxidant responsive element (Nrf2/ARE) small molecule agonists: qHTS cell viability counter screen in human keratinocytes (AID 1919968; active means well fitted curve in the direction sought with a large enough effect in the repeat runs; an effect the other way counts as inactive or inconclusive; further: nearly all actives have a fitted effect of over 55% in size)
In short: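 Cells of the KeratinoSens line were plated at 1,500 per well and left for 5 h before compound transfer from DMSO stocks. After a 23 h incubation (37 C, 5% CO2), CellTiter-Fluor was added. Signal was taken as fluorescence intensity 1 h later.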

[2] = Nuclear factor erythroid 2-related factor 2/antioxidant responsive element (Nrf2/ARE) small molecule agonists: luciferase reporter gene qHTS assay in human keratinocytes (AID 1919969); further: nearly all actives have a fitted effect of over 35% in size
[3] = molecular target: Gonadotropin-releasing hormone receptor (Homo sapiens) (UniProt P30968); test: Human gonadotropin-releasing hormone receptor (GnRHR) small molecule agonists, calcium flux assay in GnRHR-HEK293 cells (AID 1920063); further: nearly all actives have a fitted effect of over 35% in size
In short: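 Compounds dissolved in DMSO are pin-transferred onto dye-loaded GnRHR-HEK293 cells, which were seeded 18 h before at 37 C/5% CO2. Calcium signal is read as fluorescence intensity at 1 s intervals for 3 min.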

[4] = molecular target: KiSS-1 receptor (Homo sapiens) (UniProt Q969F8); test: Human kisspeptin (KISS1R) small molecule agonists, calcium flux assay in KISS1R-HEK293 cells (AID 1920064; active means well fitted curve in the direction sought with a large enough effect in the repeat runs; an effect the other way counts as inactive or inconclusive)
In short: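 Cell line: HEK293, stable human KISS1R. Dye loading 1 h at 37 C after 18 h culture. Read: kinetic fluorescence, 480/540 nm, 3 min at 1 s intervals.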

[5] = G protein-coupled receptor (GPCR) small molecule agonists, calcium flux assay: HEK293 wild type cell line counter screen (AID 1920065)
In short: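 Tox21 10K compounds, 15 concentrations each in triplicate, pin-transferred in DMSO onto dye-loaded cells; kinetic read at 480/540 nm for 3 min, 1 s intervals.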

[6] = p53 small molecule agonists, cell-based qHTS assay with human liver microsomes (AID 1963577);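 further: p53 response element beta-lactamase reporter cells with liver microsomes plus NADPH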
In short: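 HLM-supplemented p53RE-bla reporter assay: 16 h compound exposure at 37 C, microsomes and NADPH each 0.5 mg/mL final, read by fluorescence intensity.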

[7] = p53 small molecule agonists, cell-based qHTS assay with rat liver microsomes (AID 1963578)
In short: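 Quantitative HTS of the Tox21 10K library: p53RE-bla cells, rat liver microsomes plus NADPH at 0.5 mg/mL final each, 16 h at 37 C, beta-lactamase fluorescence detection.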

[8] = p53 small molecule agonists, cell-based qHTS assay with human liver microsomes: qHTS cell viability counter screen (AID 1963579); further: nearly all actives have a fitted effect of over 45% in size
In short: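 Viability of p53RE-bla cells is measured as CellTiter-Glo luminescence following a 16 h, 37 C incubation with compound, liver microsomes from human donors and NADPH.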

[9] = p53 small molecule agonists, cell-based qHTS assay with rat liver microsomes: qHTS cell viability counter screen (AID 1963580); further: nearly all actives have a fitted effect of over 45% in size
In short: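 Cytotoxicity counter screen: intracellular ATP measured by CellTiter-Glo luminescence in the same wells as the beta-lactamase reporter read, on HCT-116 p53RE-bla cells exposed 16 h at 37 C to compounds with rat liver microsomes and NADPH, each 0.5 mg/mL final.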

[10] = p53 small molecule agonists, cell-based qHTS assay: qHTS cell viability counter screen (AID 1963581); further: nearly all actives have a fitted effect of over 45% in size
In short: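 ATP content measured by luminescence in HCT-116 p53RE-bla cells treated 16 h at 37 C, same wells as the reporter screen.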

[11] = p53 small molecule agonists, cell-based qHTS assay (AID 1963582; active means well fitted activation curve with a large enough effect in the signal ratio in the repeat runs, not every such curve was filed as active; the % refers to the signal ratio)
In short: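 16 h compound exposure (37 C) of p53 response element–bla cells, preceded by 5 h recovery at 37 C/5% CO2; read-out via LiveBLAzer B/G FRET substrate, 2 h RT, fluorescence intensity.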

[12] = cAMP Responsive Elements (CRE) small molecule agonists, cell-based qHTS assay (AID 1963590)
In short: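 HEK 293T cells stably bearing CRE-bla were plated at 2,000 cells per well and rested 18 h. Compounds, positive controls or DMSO were added for 3 h at 37 C. LiveBLAzer B/G substrate was then loaded for 2 h at room temperature.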

[13] = cAMP Responsive Elements (CRE) small molecule antagonists, cell-based qHTS assay (AID 1963591; active means well fitted inhibition curve with a large enough effect in the signal ratio in the repeat runs, not every such curve was filed as active; the % refers to the signal ratio)
In short: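 First, CRE-bla HEK293T cells settled 18 h at 37 C. Next, compound and 0.25 uM final NKH477 were applied for 3 h. Last, LiveBLAzer B/G substrate was loaded for 2 h at room temperature.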

[14] = molecular target: Beta-2 adrenergic receptor (Homo sapiens) (UniProt P07550); test: Adrenergic beta2 receptor (ADRB2) small molecule antagonists, cell-based qHTS assay (AID 1963592); further: series mostly up to about 92 µM; nearly all actives have a fitted effect of over 50% in size
In short: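 Assay format: CHO-ADRB2 cells, 18-20hr seeding at 37C/5% CO2, then compound plus 1nM isoproterenol agonist mix for 0.5hr RT. Homogeneous time-resolved fluorescence cAMP detection after 1hr, expressed as 665/615 nm ratio.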

[15] = molecular target: D(2) dopamine receptor (Homo sapiens) (UniProt P14416); test: Dopamine D2 receptor (DRD2) small molecule antagonists, cell-based qHTS assay (AID 1963595; active means well fitted inhibition curve with a large enough effect in the signal ratio in the repeat runs, with a control signal flat; the % refers to the signal ratio)
In short: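 In this cell-based antagonist screen, compounds act for 10 min at room temperature before a 30 min challenge with 12 nM quinpirole and 200 nM NKH477. cAMP is quantified by HTRF competition in DRD2-HEK293 cells containing 0.1 mM Ro20-1724.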

[16] = molecular target: D(2) dopamine receptor (Homo sapiens) (UniProt P14416); test: Dopamine D2 receptor (DRD2) small molecule agonists, cell-based qHTS assay (AID 1963594); further: nearly all actives have a fitted effect of over 35% in size
In short: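 HEK293 cells stably expressing human DRD2, pre-treated with PDE inhibitor Ro20-1724 (0.1 mM final) and compound 10 min at room temperature, then stimulated with NKH477 (200nM […]) for 30 min. cAMP read by HTRF (665/620 nm).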

[17] = molecular target: 5-hydroxytryptamine receptor 2A (Homo sapiens) (UniProt P28223); test: 5-hydroxytryptamine receptor 2A (HTR2A) small molecule agonists, cell-based qHTS assay (AID 1963587); further: nearly all actives have a fitted effect of over 30% in size
In short: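 CHO cells stably expressing human HTR2A, plated 18 h, loaded with calcium dye 1 h at 37 C. Agonist mode: compounds added and intracellular calcium fluorescence recorded kinetically for 2 min at 1 sec intervals.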

[18] = molecular target: Muscarinic acetylcholine receptor M1 (Homo sapiens) (UniProt P11229); test: Cholinergic receptor muscarinic 1 (CHRM1) small molecule antagonists, cell-based qHTS assay (AID 1963588); further: nearly all actives have a fitted effect of over 40% in size; further: potency means the concentration at half of the fitted maximal effect
In short: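 Compounds were tested at 15 concentrations in three independent runs. Dye-loaded CHRM1-CHO cells were exposed 5 min at room temperature before stimulation by acetylcholine added at 50nM. Intracellular calcium was read kinetically on FDSS for 3 min.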

[19] = molecular target: Muscarinic acetylcholine receptor M1 (Homo sapiens) (UniProt P11229); test: Cholinergic receptor muscarinic 1 (CHRM1) small molecule agonists, cell-based qHTS assay (AID 1963589); further: nearly all actives have a fitted effect of over 35% in size
In short: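 Homogeneous fluorescence calcium flux, agonist mode. Human M1-expressing CHO cells; compound dosed at 15 concentrations, three independent runs; signal sampled every 1 sec.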

Measured: Potency

D(2) dopamine receptor (Homo sapiens), sequence (P14416 whole entry, looked up): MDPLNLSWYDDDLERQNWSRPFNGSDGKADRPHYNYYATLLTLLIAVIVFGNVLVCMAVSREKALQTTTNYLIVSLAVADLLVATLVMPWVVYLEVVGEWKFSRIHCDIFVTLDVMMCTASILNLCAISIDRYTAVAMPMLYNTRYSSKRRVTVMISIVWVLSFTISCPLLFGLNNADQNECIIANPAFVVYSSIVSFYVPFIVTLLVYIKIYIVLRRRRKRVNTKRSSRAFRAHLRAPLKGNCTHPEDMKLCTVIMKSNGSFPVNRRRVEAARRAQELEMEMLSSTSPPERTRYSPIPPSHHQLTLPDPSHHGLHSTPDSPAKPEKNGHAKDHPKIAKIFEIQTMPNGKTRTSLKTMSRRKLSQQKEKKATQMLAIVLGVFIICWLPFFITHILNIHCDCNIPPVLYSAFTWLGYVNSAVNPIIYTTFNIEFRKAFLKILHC
Muscarinic acetylcholine receptor M1 (Homo sapiens), sequence (P11229 whole entry, looked up): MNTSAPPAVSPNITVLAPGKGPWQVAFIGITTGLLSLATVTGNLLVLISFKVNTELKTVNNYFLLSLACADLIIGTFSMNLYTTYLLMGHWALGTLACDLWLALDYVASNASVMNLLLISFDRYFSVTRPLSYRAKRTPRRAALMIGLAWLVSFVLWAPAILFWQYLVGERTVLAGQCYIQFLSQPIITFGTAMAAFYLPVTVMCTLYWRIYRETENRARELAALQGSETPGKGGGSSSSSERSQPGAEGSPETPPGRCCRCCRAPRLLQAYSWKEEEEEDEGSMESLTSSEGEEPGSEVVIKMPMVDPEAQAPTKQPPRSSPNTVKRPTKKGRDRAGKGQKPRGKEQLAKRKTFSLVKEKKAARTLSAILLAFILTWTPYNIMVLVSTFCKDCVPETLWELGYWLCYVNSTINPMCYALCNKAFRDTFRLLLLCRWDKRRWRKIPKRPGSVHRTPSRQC
5-hydroxytryptamine receptor 2A (Homo sapiens), sequence (P28223 whole entry, looked up): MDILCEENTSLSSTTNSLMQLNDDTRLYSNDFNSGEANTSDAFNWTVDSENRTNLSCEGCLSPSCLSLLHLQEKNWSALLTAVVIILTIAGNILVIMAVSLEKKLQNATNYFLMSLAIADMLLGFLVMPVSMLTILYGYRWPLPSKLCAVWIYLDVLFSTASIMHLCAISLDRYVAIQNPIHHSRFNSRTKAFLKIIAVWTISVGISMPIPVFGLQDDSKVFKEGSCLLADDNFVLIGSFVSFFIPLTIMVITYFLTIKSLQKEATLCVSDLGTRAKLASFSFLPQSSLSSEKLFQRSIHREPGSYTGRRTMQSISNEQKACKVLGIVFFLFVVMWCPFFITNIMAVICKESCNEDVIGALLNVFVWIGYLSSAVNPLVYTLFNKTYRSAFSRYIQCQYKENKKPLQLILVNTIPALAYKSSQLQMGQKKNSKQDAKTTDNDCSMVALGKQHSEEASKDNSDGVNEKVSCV
Beta-2 adrenergic receptor (Homo sapiens), sequence (P07550 whole entry, looked up): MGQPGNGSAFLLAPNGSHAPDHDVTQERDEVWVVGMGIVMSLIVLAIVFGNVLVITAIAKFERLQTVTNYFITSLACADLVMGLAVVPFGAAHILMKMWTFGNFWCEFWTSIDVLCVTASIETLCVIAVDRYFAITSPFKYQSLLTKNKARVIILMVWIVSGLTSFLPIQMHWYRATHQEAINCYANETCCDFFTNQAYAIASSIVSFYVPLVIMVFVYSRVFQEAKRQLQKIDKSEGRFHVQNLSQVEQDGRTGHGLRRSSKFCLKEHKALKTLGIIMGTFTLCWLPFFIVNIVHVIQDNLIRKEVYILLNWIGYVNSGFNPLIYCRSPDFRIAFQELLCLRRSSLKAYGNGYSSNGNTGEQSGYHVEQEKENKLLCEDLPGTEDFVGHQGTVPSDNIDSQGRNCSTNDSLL
KiSS-1 receptor (Homo sapiens), sequence (Q969F8 whole entry, looked up): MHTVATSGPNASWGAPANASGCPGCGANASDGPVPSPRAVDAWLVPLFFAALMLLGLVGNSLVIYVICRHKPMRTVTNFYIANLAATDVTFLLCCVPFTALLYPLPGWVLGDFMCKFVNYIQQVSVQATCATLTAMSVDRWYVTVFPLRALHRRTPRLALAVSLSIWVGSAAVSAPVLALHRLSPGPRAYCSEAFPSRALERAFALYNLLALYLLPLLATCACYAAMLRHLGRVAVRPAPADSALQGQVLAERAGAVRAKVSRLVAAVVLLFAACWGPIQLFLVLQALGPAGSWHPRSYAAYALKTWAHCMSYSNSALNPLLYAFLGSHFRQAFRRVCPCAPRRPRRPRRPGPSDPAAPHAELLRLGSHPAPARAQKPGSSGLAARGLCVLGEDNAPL
Gonadotropin-releasing hormone receptor (Homo sapiens), sequence (P30968 whole entry, looked up): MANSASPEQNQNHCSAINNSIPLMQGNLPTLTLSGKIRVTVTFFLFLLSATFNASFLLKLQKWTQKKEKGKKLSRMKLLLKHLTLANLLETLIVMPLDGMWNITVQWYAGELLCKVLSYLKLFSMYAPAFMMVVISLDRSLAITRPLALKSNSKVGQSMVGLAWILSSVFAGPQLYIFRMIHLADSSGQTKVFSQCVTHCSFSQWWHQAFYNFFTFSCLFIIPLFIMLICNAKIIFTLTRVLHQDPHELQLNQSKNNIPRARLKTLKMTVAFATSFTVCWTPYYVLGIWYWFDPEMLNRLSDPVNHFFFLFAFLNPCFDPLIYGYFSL

CC(=O)O[C@H]1C[C@@H]2CC[C@@H]3[C@H](CC[C@@]4(C)[C@H]3C[C@H]([N+]3(C)CCCCC3)[C@@H]4OC(C)=O)[C@@]2(C)C[C@@H]1N1CCCCC1
not listed: [16] | [17] | [18] | [19]
inactive: all other assays above

CN1CCC(=C2c3ccccc3CC(=O)c3sccc32)CC1
not listed: [12] | [17] | [18] | [19]
inactive: all other assays above

CCC1=C(C)CN(C(=O)NCCc2ccc(S(=O)(=O)NC(=O)NC3CCC(C)CC3)cc2)C1=O (stereo unspecified)
not listed: [12] | [13] | [15] | [17] | [18] | [19]
inactive: all other assays above

c1ccc([C@H]2CN3CCSC3=N2)cc1
not listed: [13] | [17] | [18] | [19]
inactive: all other assays above

CN1CCN(c2c(F)cc3c(=O)c(C(=O)O)cn(CCF)c3c2F)CC1
not listed: [13] | [14] | [17] | [18] | [19]
inactive: all other assays above

CC(Cl)C(Cl)Cl (stereo unspecified)
not listed: [11]
inactive: all other assays above

COc1c(N2C[C@@H]3CCCN[C@@H]3C2)c(F)cc2c(=O)c(C(=O)O)cn(C3CC3)c12
active: [18] 6.5 µM
not listed: [11] | [14] | [16]
inactive: all other assays above

CCOC(=O)c1ccccc1
not listed: [11] | [15]
inactive: all other assays above

CCC1CO1 (stereo unspecified)
not listed: [11]
inactive: all other assays above
